Assay results published in PubChem BioAssay (NCATS).
Records with an inconclusive call do not appear. Values without a mark were called inactive. Activity calls are given as the source filed them. Calls follow the shape of the dose curve; as a rule, active = well fitted inhibition curve with a large enough effect in the repeat runs; inconclusive = weak or mixed curves; inactive = no such curve, though single readings can be large or run the other way.

Target: Cytochrome P450 2C9 (Homo sapiens) (UniProt P11712)
Assay: Cytochrome P450 family 2 subfamily C member 9 (CYP2C9) small molecule antagonists: luciferase biochemical (cell-free) qHTS assay (AID 1645842); also: nearly all actives have a fitted effect of over 55% in size
Details: P450-Glo CYP2C9 enzyme assay, luciferin luminescence; series mostly up to 57.4 µM; activity change, negative = inhibition: at the top concentration
In short: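 Luminescence, after 20 min with luciferin detection reagent, reflected CYP2C9 turnover during a 1 h NADPH-driven reaction at 37C. Enzyme-substrate mix contained 0.4% bovine serum albumin and was preincubated with compound 10 min at room temperature.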
% is scaled to controls: 0 for no effect and ±100 for the full control effect; potency is read from the fitted curve at half-maximal effect.

Cytochrome P450 2C9 (Homo sapiens), sequence (P11712 whole entry, looked up): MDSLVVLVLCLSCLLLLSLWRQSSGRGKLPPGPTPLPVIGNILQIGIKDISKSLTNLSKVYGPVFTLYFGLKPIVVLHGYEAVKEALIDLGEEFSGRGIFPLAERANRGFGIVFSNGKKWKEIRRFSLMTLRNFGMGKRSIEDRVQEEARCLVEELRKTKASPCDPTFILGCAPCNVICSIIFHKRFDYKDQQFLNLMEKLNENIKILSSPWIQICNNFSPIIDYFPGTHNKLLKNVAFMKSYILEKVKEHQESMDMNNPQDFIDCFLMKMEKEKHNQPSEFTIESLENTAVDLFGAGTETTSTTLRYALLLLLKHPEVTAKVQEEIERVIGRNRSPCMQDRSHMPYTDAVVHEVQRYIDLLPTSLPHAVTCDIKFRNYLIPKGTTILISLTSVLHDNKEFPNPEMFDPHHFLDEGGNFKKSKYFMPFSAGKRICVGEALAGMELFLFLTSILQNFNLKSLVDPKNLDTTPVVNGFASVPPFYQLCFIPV

Structure (SMILES) | activity change, negative = inhibition [%] | Potency
Clc1cccc(COc2cncc(N3CCNCC3)n2)c1 | -27.4 | 
CC(C)(C)OC(=O)c1ncn2c1C(C)(C)Nc1ccccc1-2 |  | 10.7 µM (active)
CN1CCN(C2=Nc3ccccc3Nc3ccc(Cl)cc32)CC1 |  | 13.5 µM (active)
Cc1cnn(-c2ccccc2)c1NC(=O)COCc1ccccc1 |  | 10.7 µM (active)
O=C(NCCCN1CCC2(CC1)OCc1ccccc12)[C@H]1CCCN1Cc1ccccc1 | -19.2 | 
CNCCCC1(c2ccccc2)OC(C)(C)c2ccccc21 (centres undefined) | 1.05 | 
O=C(Nc1ccc(N(Cc2ccsc2)C(=O)Cn2nnc3ccccc32)cc1)C1CC1 |  | 1.51 µM (active)
O=C(Nc1ccc(C(F)(F)F)cn1)N1CCN(c2ncccc2C(F)(F)F)CC1 |  | 3.01 µM (active)
CCCC(CCC)C(N)=O | 7.79 | 
O=C(NCCN1CCN(c2cccc3ccc(O)cc23)CC1)c1ccc(F)cc1 |  | 0.601 µM (active)
O=C(O)c1ccc(S(=O)(=O)N(Cc2ccc(OC(F)(F)F)cc2)c2ncc(C(F)(F)F)cc2Cl)cc1 |  | 23.9 µM (active)
C=CCCN1CCC2(CC1)CN(C(=O)c1c(F)cccc1F)c1ccc(Cl)cc12 |  | 13.5 µM (active)
O=C(Nc1ccccc1)N1CCN(c2nc(-c3ccccc3)ns2)CC1 |  | 5.35 µM (active)
CS(=O)(=O)Nc1ccc2oc3c(OC(F)F)ccc(C(=O)Nc4c(Cl)cncc4Cl)c3c2c1 |  | 3.38 µM (active)
CNC(=O)COC(=O)N1CCC(CCc2ccc(Cl)cc2)CC1 |  | 21.3 µM (active)
O=C(NCc1ccccc1-c1ccccc1C(=O)NCCc1ccccn1)OCc1ccccc1 |  | 2.68 µM (active)
O=C(N[C@@H]1CCCc2c1cnn2-c1ccc(F)cc1F)c1ccccn1 |  | 21.3 µM (active)
COc1ccc([C@H](Cc2ccncc2)c2ccccc2)cc1OC1CCCC1 |  | 0.425 µM (active)
Cc1noc(-c2ccc(-c3ccc(CC(=O)O)cc3)cc2)c1NC(=O)O[C@H](C)c1ccccc1Cl |  | 3.01 µM (active)
COc1cc(C(=O)NCC2(N(C)C)CCCC2)cc(OC)c1OCc1ccccc1 | 0.303 | 

Structure (SMILES) | activity change, negative = inhibition [%] | Potency
O=C(Nc1ccccc1C(=O)Nc1ccc(CCO)cc1)c1ccc([N+](=O)[O-])cc1 | 4.22 | 
C[C@H]1CO[C@@H]2Cn3cc(C(=O)NCc4ccc(F)cc4F)c(=O)c(O)c3C(=O)N12 | 1.07 | 
CCOC(=O)[C@H](CCc1ccccc1)N[C@H]1CCCN2CCC[C@@H](C(=O)O)N2C1=O | -27.3 | 
Cc1nc(N2CCN(C(=O)c3ccco3)CC2)c2c3c(sc2n1)CCCC3 |  | 4.77 µM (active)
C=C1CCN([C@H](C)[C@](O)(Cn2cncn2)c2ccc(F)cc2F)CC1 |  | 0.477 µM (active)
C[C@@H]1C[C@H](C)CN(CCC(=O)Nc2ccc(Br)cc2)C1 | -5.55 | 
O=C(c1ccc(Cl)cc1)N1CCN(c2ccnc3cc(Cl)ccc23)CC1 |  | 8.49 µM (active)
COc1ccc2cc(-c3cc(-c4cc(Cl)cc(Cl)c4)nn3C(C)c3ccc(C(=O)NCCC(=O)O)cc3)ccc2c1 (centres undefined) |  | 10.7 µM (active)
O=C(N[C@H]1CCN(C(=O)c2cc(C(F)(F)F)cc(C(F)(F)F)c2)[C@H](Cc2ccc(Cl)cc2)C1)c1ccnc2ccccc12 |  | 10.7 µM (active)
N#Cc1cccc(C(=O)Nc2cc(-c3ccccc3)nn2-c2ccccc2)c1 |  | 2.39 µM (active)
O=C(COc1ccc(C(=O)c2ccccc2)cc1)NC1CCN(Cc2ccccc2)CC1 |  | 4.77 µM (active)
O=c1[nH]c2ccc(C#CCN3CCC(Cc4ccccc4)CC3)cc2[nH]1 |  | 7.56 µM (active)
COc1cc(C(=O)NC(=S)Nc2cccc(NC(=O)c3ccccc3)c2)cc(OC)c1OC |  | 3.79 µM (active)
Cc1cn2c(n1)Cc1ccc(Cl)cc1C(c1ccc(N)cc1)=N2 |  | 12 µM (active)
O=C(Nc1ccn(Cc2ccc(O)cc2C(F)(F)F)n1)c1c(F)cccc1F |  | 6.01 µM (active)
Cc1cc(C)c2c(c1)C(N(Cc1cc(C(F)(F)F)cc(C(F)(F)F)c1)c1nnn(C)n1)CCCN2CC1CCC(C(=O)O)CC1 (centres undefined) |  | 10.7 µM (active)
O=C(NCCN1CCC(n2c(=O)[nH]c3ccccc32)CC1)c1cc2cc(F)ccc2[nH]1 |  | 3.38 µM (active)
CCc1ccc(-c2nc(CSCC(=O)NCCc3ccccc3)c(C)o2)cc1 |  | 8.49 µM (active)
COc1c(F)cccc1C(=O)N1C[C@@H](C)CC[C@H]1CNc1ccc(Br)cn1 |  | 5.35 µM (active)
